Results filed as inconclusive are left out. The source made the active and inactive calls. Unless noted, calls come from the whole dose curve.
What was measured:
[1] = qHTS assay to identify small molecule agonists of the sonic hedgehog signaling (Shh) pathway (AID 1259368);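 note: NIH/3T3-derived 3T3Gli1-Luc cells carrying a stable Gli1-driven firefly luciferase reporter; series mostly up to about 92 µM; nearly all actives have a fitted effect of over 15% in size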
Summary of the method: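 NIH/3T3-derived 3T3Gli1-Luc cells with stably integrated Gli1-driven firefly luciferase, 2,000 cells/well, compounds added after 4 hr. Incubated 24 hr at 37C, 5% CO2; luminescence read after 30 min with luciferase reagent at room temperature.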

[2] = qHTS assay to identify small molecule antagonists of the sonic hedgehog signaling (Shh) pathway (AID 1259369); note: nearly all actives have a fitted effect of over 45% in size
Summary of the method: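 NIH/3T3-derived Gli1-Luc reporter cells plated 4 h, dosed with compound, then stimulated with conditioned medium for 24 h at 37 C. Firefly luciferase luminescence read after 30 min with detection reagent at room temperature.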

[3] = qHTS assay to identify small molecule agonists of the androgen receptor (AR) signaling pathway in the presence of an antagonist - cell viability counter screen (AID 1259379; active = well fitted curve in the direction sought with a large enough effect in the repeat runs; an effect the other way counts as inactive or inconclusive;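 note: MDA-kb2 human breast cancer cells carrying an MMTV luciferase reporter; series mostly up to about 92 µM; nearly all actives have a fitted effect of over 25% in size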)
Summary of the method: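 MDA-kb2 cells (MMTV-luciferase, AR/GR), 3,000/well, 5 h attachment, then 3.0 µM nilutamide (final) and compounds at 15 concentrations. Viability by CellTiter-Fluor fluorescence after 16 h at 37 °C, 0% CO2, in the reporter wells.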

[4] = qHTS assay to identify small molecule agonists of the estrogen receptor beta (ER-beta) signaling pathway - cell viability counter screen (AID 1259380; active = well fitted curve in the direction sought with a large enough effect in the repeat runs; an effect the other way counts as inactive or inconclusive; note: nearly all actives have a fitted effect of over 30% in size)
Summary of the method: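 ER-beta-UAS-bla HEK293T cells in medium with 2% charcoal-stripped FBS, pre-incubated 6 hr, then treated 16 hr at 37C. Cytotoxicity read in the same wells by CellTiter-Glo luminescence after 30 min at room temperature.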

[5] = qHTS assay to identify small molecule antagonists of the estrogen receptor beta (ER-beta) signaling pathway - cell viability counter screen (AID 1259382; active = well fitted curve in the direction sought with a large enough effect in the repeat runs; an effect the other way counts as inactive or inconclusive;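 note: HEK293T cells carrying ER-beta-UAS-bla reporter stimulated with estradiol; series mostly up to about 92 µM; nearly all actives have a fitted effect of over 55% in size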)
Summary of the method: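 ER-beta-UAS-bla HEK293T cells in 2% charcoal-stripped FBS medium, treated with compound plus 1 nM 17-beta-estradiol for 16 h at 37C. Viability read by CellTiter-Glo luminescence after 30 min at room temperature in the same wells.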

[6] = molecular target: Estrogen receptor (Homo sapiens) (UniProt P03372); experiment: qHTS assay to identify small molecule agonists of the estrogen receptor alpha (ER-alpha) signaling pathway in the presence of an antagonist (AID 1259383); note: top concentration of the series differs between compounds; nearly all actives have a fitted effect of over 15% in size
Summary of the method: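 VM7Luc4E2 cells express endogenous full-length ER-alpha with an ERE-luciferase reporter and were hormone-deprived for 5 days. Compounds at 15 concentrations were added with 10.0nM ICI-182,780 for 22hr at 37C. Luminescence was read with ONE-Glo.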

[7] = qHTS assay to identify small molecule agonists or antagonists of the thyroid stimulating hormone receptor (TSHR) signaling pathway - wild type cell line counter screen (AID 1259384)
Summary of the method: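 Counter screen in untransfected Hek293: compounds (15-point titration, triplicate) plus phosphodiesterase inhibitor Ro20-1724 added after 18 h plating; 30 min RT. Intracellular cAMP via competitive d2/cryptate immunoassay, 1 h incubation.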

[8] = molecular target: Thyrotropin receptor (Homo sapiens) (UniProt P16473); experiment: qHTS assay to identify small molecule antagonists of the thyroid stimulating hormone receptor (TSHR) signaling pathway (AID 1259385); note: nearly all actives have a fitted effect of over 20% in size
Summary of the method: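 Antagonist mode: compound-treated TSHR-expressing HEK293 cells were stimulated with 1.5 ng/mL TSH (final) in presence of Ro20-1724 for 30 min at RT. HTRF cAMP detection after 1 h; each compound tested at 15 concentrations, triplicate.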

[9] = qHTS assay to identify small molecule agonists of the estrogen receptor alpha (ER-alpha) signaling pathway in the presence of an antagonist - cell viability counter screen (AID 1259386; active = well fitted curve in the direction sought with a large enough effect in the repeat runs; an effect the other way counts as inactive or inconclusive;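 note: series mostly up to about 92 µM; cells exposed to compounds for 22 h at 37 °C before the viability read; nearly all actives have a fitted effect of over 30% in size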)
Summary of the method: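 Cell viability in VM7Luc4E2 cells (endogenous full-length ER-alpha) measured by CellTiter-Fluor fluorescence in the same wells as the luciferase screen. Cells pre-cultured 5 days in charcoal-stripped serum, then treated 22 h with compounds at 15 concentrations plus 10.0nM ICI-182,780.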

[10] = molecular target: Progesterone receptor (Homo sapiens) (UniProt P06401); experiment: qHTS assay to identify small molecule agonists of the progesterone receptor (PR) signaling pathway (AID 1346784); note: nearly all actives have a fitted effect of over 30% in size
Summary of the method: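 Agonist qHTS: compounds pinned onto 3,000 PR-UAS-bla HEK 293T cells per well in charcoal-stripped serum medium, 16hr at 37C, then beta-lactamase activity measured by LiveBLAzer FRET fluorescence after 2 hours at room temperature.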

[11] = molecular target: Progesterone receptor (Homo sapiens) (UniProt P06401); experiment: qHTS assay to identify small molecule antagonists of the progesterone receptor (PR) signaling pathway (AID 1346795; active = well fitted inhibition curve with a large enough effect in the signal ratio in the repeat runs, not every such curve was filed as active; the % refers to the signal ratio)
Summary of the method: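 Antagonist mode with agonist R5020 at 1 nM final and 16 hr incubation at 37C. Reporter was beta-lactamase driven by UAS in HEK293T (PR-UAS-bla), 2% charcoal-stripped serum; signal from LiveBLAzer FRET substrate, 2 hr at room temperature.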

[12] = qHTS assay to identify small molecule antagonists of the progesterone receptor (PR) signaling pathway - cell viability counter screen (AID 1346798; active = well fitted curve in the direction sought with a large enough effect in the repeat runs; an effect the other way counts as inactive or inconclusive; note: series mostly up to about 92 µM; nearly all actives have a fitted effect of over 50% in size)
Summary of the method: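 Cytotoxicity read as CellTiter-Glo luminescence (30 min, room temperature) in the same wells as the beta-lactamase readout. HEK293T PR-UAS-bla cells in charcoal-stripped 2% FBS received compound and R5020, then 16 h at 37C, 5% CO2.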

[13] = qHTS assay to identify small molecule agonists of the progesterone receptor (PR) signaling pathway - cell viability counter screen (AID 1346799); note: nearly all actives have a fitted effect of over 45% in size
Summary of the method: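 Cytotoxicity measured by CellTiter-Glo luminescence (30 min, RT) in the same wells as the PR beta-lactamase agonist read. Those HEK293T cells had 16 h compound treatment at 37 C in 2% charcoal-stripped FBS medium.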

[14] = qHTS assay to identify small molecule antagonists of the TGF-beta/Smad signaling pathway - cell viability counter screen (AID 1346824; active = well fitted curve in the direction sought with a large enough effect in the repeat runs; an effect the other way counts as inactive or inconclusive; note: nearly all actives have a fitted effect of over 50% in size)
Summary of the method: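 Cytotoxicity counter-screen run in the same wells as the beta-lactamase Smad reporter read: CellTiter-Glo luminescence after 30 min at room temperature. HEK 293T SBE-bla cells had 5 hr compound exposure at 37 C with TGF-beta1 (0.25 ng/mL stock).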

[15] = qHTS assay to identify small molecule agonists of the TGF-beta/Smad signaling pathway - cell viability counter screen (AID 1346829; active = well fitted curve in the direction sought with a large enough effect in the repeat runs; an effect the other way counts as inactive or inconclusive; note: top concentration of the series differs between compounds; nearly all actives have a fitted effect of over 45% in size)
Summary of the method: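 Here the cytotoxicity of library compounds is measured in SBE-bla HEK 293T cells treated for 5 hr, using CellTiter-Glo added to wells already read for the beta-lactamase reporter.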

[16] = qHTS assay to identify small molecule agonists of the TGF-beta/Smad signaling pathway (AID 1346859; active = well fitted activation curve with a large enough effect in the signal ratio in the repeat runs, not every such curve was filed as active; the % refers to the signal ratio; note: series mostly up to about 77 µM)
Summary of the method: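 Fluorescence (ex 405 nm; em 460 and 530 nm) was read 2 h after LiveBLAzer FRET substrate at RT. The preceding compound treatment of overnight-plated SBE-bla HEK293T cells lasted 5 h at 37 C.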

[17] = molecular target: Thyrotropin-releasing hormone receptor (Homo sapiens) (UniProt P34981); experiment: qHTS assay to identify small molecule antagonists of the thyrotropin-releasing hormone receptor (TRHR) signaling pathway (AID 1346877; active = well fitted inhibition curve with a large enough effect in the repeat runs, not every such curve was filed as active; note: series mostly up to about 51 µM)
Summary of the method: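 TRHR-expressing HEK293 cells loaded with calcium dye for 2 h at 37 C; compounds pre-incubated 5 min at room temperature before TRH challenge at 1 nM final. Intracellular calcium fluorescence read kinetically for 3 min; 15 concentrations in triplicate.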

[18] = molecular target: Androgen receptor (Homo sapiens) (UniProt P10275); experiment: qHTS assay to identify small molecule agonists of the androgen receptor (AR) signaling pathway in the presence of an antagonist (AID 1259381); note: nearly all actives have a fitted effect of over 15% in size
Summary of the method: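 MDA-kb2 cells carrying MMTV-luciferase (AR/GR responsive), 3,000 cells/well, co-treated with 3.0 uM nilutamide final. Compounds at 15 concentrations, 16 hr at 37C without CO2. Luciferase luminescence read after 30 min with ONE-Glo.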

[19] = molecular target: Estrogen receptor beta (Homo sapiens) (UniProt Q92731); experiment: qHTS assay to identify small molecule antagonists of the estrogen receptor beta (ER-beta) signaling pathway (AID 1259378; active = well fitted inhibition curve with a large enough effect in the signal ratio in the repeat runs, not every such curve was filed as active; the % refers to the signal ratio)
Summary of the method: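 Antagonist mode: compounds added to beta-lactamase reporter HEK293T ER-beta-UAS cells stimulated with E2 (1nM final), 16 hr at 37C. LiveBLAzer B/G FRET substrate, 2 hours room temperature, fluorescence read-out.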

Measured: Potency

Chain of Thyrotropin-releasing hormone receptor (Homo sapiens) (P34981 whole entry, looked up): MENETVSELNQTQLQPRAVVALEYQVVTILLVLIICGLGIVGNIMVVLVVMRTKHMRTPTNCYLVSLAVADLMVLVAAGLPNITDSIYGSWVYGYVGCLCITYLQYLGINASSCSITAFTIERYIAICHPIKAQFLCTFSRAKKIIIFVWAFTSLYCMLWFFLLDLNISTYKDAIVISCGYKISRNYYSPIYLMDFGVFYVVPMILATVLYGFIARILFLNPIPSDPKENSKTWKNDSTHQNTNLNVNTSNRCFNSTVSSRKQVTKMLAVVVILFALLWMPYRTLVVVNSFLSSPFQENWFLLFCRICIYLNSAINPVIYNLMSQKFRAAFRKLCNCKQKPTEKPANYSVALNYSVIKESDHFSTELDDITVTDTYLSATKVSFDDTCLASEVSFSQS
Chain of Progesterone receptor (Homo sapiens) (P06401 whole entry, looked up): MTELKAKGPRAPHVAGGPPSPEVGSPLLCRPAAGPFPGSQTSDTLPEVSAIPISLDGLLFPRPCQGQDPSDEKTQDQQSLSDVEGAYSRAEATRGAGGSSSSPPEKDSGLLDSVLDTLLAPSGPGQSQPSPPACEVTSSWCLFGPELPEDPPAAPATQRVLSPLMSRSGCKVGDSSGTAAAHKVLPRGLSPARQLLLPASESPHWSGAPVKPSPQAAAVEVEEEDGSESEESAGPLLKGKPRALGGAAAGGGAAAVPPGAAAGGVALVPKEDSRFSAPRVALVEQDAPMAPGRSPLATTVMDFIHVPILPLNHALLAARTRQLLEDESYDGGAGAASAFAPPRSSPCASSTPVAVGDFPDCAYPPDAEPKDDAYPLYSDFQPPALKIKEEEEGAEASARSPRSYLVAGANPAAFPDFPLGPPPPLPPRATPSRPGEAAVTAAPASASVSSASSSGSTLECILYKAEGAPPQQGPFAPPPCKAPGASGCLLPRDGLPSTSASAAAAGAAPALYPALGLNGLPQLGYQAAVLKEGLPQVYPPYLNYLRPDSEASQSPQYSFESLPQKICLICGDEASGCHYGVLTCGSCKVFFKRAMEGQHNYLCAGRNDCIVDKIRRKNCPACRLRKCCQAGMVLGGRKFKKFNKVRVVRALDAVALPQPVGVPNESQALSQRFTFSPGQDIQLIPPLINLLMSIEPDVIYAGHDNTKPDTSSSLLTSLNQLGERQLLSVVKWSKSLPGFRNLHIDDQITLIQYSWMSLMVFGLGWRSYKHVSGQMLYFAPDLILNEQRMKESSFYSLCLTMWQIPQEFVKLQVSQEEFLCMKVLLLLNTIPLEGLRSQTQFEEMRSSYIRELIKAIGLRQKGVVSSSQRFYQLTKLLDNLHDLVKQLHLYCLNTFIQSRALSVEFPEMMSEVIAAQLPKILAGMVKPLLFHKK
Chain of Thyrotropin receptor (Homo sapiens) (P16473 whole entry, looked up): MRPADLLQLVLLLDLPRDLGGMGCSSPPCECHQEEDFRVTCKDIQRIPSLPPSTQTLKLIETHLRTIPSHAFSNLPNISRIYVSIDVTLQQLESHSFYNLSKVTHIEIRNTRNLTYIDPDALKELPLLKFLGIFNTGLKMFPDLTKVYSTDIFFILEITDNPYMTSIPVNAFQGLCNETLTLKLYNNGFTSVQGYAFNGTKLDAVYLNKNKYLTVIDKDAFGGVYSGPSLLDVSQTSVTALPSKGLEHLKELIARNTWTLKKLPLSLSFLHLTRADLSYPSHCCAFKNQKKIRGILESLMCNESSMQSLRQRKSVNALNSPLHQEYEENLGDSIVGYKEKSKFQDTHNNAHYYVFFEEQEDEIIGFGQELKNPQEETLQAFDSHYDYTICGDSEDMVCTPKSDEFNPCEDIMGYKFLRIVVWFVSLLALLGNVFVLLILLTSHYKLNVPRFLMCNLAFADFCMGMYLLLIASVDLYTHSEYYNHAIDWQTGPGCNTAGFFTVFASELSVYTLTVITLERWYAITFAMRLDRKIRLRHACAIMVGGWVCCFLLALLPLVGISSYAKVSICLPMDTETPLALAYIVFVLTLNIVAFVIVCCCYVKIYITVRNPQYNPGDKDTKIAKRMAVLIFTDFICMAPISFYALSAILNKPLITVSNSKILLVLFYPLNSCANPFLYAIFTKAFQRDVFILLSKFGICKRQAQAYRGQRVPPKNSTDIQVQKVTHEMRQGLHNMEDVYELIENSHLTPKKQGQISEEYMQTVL
Chain of Estrogen receptor (Homo sapiens) (P03372 whole entry, looked up): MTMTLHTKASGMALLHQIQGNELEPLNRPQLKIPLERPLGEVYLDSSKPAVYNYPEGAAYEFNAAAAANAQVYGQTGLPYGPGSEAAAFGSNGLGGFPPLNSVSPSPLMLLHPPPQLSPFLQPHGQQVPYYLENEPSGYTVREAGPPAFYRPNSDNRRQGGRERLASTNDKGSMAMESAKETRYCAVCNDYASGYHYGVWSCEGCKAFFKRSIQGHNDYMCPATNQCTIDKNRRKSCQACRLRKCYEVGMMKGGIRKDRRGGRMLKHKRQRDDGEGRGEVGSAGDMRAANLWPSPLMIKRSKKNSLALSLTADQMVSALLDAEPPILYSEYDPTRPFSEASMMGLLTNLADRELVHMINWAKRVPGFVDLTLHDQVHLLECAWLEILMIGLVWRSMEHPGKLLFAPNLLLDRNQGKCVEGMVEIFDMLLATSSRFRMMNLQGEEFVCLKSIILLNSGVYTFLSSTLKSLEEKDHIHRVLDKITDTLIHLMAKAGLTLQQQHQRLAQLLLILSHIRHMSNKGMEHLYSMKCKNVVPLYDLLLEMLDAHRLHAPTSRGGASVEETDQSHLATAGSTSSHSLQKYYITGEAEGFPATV
Chain of Estrogen receptor beta (Homo sapiens) (Q92731 whole entry, looked up): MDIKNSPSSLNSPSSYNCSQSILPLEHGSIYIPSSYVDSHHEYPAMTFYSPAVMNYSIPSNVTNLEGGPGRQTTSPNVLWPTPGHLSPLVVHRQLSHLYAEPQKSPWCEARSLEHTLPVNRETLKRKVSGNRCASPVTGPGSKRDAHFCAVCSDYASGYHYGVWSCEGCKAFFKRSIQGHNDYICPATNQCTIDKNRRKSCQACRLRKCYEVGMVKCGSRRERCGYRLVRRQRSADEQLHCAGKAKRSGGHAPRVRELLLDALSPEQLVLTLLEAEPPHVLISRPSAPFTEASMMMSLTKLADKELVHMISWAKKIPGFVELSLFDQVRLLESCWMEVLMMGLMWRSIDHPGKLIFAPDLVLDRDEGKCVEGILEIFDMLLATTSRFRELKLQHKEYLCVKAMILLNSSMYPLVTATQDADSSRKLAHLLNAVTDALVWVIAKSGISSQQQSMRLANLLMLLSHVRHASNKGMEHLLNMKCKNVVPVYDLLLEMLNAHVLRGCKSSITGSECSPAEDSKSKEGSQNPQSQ
Chain of Androgen receptor (Homo sapiens) (P10275 whole entry, looked up): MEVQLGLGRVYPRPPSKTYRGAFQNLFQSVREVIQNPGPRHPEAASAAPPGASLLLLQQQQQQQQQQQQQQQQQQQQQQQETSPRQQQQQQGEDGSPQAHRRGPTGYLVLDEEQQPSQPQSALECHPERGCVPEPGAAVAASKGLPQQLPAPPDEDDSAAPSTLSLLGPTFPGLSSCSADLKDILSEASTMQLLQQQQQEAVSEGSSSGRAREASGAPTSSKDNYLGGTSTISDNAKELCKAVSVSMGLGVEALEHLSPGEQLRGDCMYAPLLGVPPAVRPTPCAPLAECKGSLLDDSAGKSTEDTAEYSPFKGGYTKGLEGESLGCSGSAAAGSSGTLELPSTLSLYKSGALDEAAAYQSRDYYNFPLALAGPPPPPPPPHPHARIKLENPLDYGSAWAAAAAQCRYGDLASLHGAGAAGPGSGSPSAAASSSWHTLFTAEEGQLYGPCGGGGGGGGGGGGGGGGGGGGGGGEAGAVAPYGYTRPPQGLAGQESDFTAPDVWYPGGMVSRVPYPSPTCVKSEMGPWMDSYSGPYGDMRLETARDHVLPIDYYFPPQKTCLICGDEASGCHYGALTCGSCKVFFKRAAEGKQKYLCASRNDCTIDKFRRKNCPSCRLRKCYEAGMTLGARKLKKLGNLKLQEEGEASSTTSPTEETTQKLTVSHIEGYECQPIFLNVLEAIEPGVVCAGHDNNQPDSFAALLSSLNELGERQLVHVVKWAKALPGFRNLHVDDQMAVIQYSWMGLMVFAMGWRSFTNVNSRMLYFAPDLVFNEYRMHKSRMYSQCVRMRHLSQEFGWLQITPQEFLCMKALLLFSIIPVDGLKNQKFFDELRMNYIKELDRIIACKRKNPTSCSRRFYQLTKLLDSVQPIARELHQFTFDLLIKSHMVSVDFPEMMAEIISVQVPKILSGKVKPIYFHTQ

Cc1cc(O)cc2c1O[C@](C)(CCC[C@H](C)CCC[C@H](C)CCCC(C)C)CC2
not listed: [18] | [19]
inactive: all other assays above

CC(C)NCCCC1(C(N)=O)c2ccccc2-c2ccccc21
not listed: [18] | [19]
inactive: all other assays above

CN(C)CCCNCCCN(C)C
not listed: [14] | [15] | [18] | [19]
inactive: all other assays above

CCCN1CCCC[C@H]1C(=O)Nc1c(C)cccc1C
not listed: [6] | [11] | [15] | [18] | [19]
inactive: all other assays above

C=C(C)CS(=O)(=O)O
not listed: [11] | [13] | [19]
inactive: all other assays above

CCOC(=O)CCC(C)=O
not listed: [3] | [7] | [8] | [15] | [17] | [18]
inactive: all other assays above

N[C@H]1CN(c2c(F)cc3c(=O)c(C(=O)O)cn(C4C[C@H]4F)c3c2Cl)CC12CC2 (stereo not given in full)
not listed: [9] | [15] | [18] | [19]
inactive: all other assays above

C1OCOCO1
not listed: [6] | [13] | [17] | [18] | [19]
inactive: all other assays above

Cn1cc(S(C)=O)c(=O)c2ccc(F)cc21 (stereo not given)
not listed: [13] | [18] | [19]
inactive: all other assays above

C[N+](C)(C)CC(O)CC(=O)[O-] (stereo not given)
not listed: [6] | [18] | [19]
inactive: all other assays above

CN1CCCC1
not listed: [9] | [18] | [19]
inactive: all other assays above

CCOC(C)(C)C
not listed: [9] | [18] | [19]
inactive: all other assays above

NS(=O)(=O)c1cc(C(=O)O)cc(N2CCCC2)c1Oc1ccccc1
not listed: [11] | [13] | [18] | [19]
inactive: all other assays above

Source: PubChem BioAssay (Tox21)
